Compound activity deposited in PubChem BioAssay by National Center for Advancing Translational Sciences (NCATS).
Vaccinia mCherry = inhibitors of vaccinia virus infection (mCherry reporter signal); actives 0.63% (n = 310,000); Vaccinia virus mCherry reporter infection, fluorescence; Potency, µM (highest dose often 36.5 µM), most hits filed as inhibitors; calls by dose curve; tested in A549 cells; note: nearly all actives have a fitted effect of over 35% in size
HCV inhibitor = blocks hepatitis C virus | Huh7.5.1 HCVcc-Cre infection, luciferase reporter, 44 h | Potency, µM (titrated, usually from 41.8 µM), hits mostly inhibitors | actives 3.4% (n = 340,000) | AID 651820
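Luciferase read-out (15 sec integration) after a 15 min room-temperature substrate step quantifies HCVcc-Cre infection. Cells, 1,000 per well, had compound added 4 h post-plating, then virus at ~0.5 moi, and were cultured 44 h.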
Pf growth 96h = P. falciparum growth inhibition at 96 hour, primary screen for plastid delayed-death inhibitors; P. falciparum luciferase reporter growth, 96 h; AID 504834; actives 6.9% (n = 320,000); Potency, µM (doses to about 28.7 µM), usual class: inhibitors
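Delayed-death screen, second-generation endpoint: infected erythrocytes, 2% hematocrit, 0.05% parasitemia final; 96 hours at 37 C, 5% CO2; luciferase detection reagent; luminescence decrease equals reduced growth.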
VACV Venus inh = inhibitors of vaccinia virus (Venus reporter). actives 0.46% (n = 330,000). Vaccinia virus Venus reporter expression, fluorescence. Potency, µM (highest dose often 36.5 µM), most hits filed as inhibitors; calls by dose curve; tested in A549 cells; note: nearly all actives have a fitted effect of over 30% in size
NS1 function inh = inhibitors of influenza NS1 protein function | Potency, µM (doses to about 46.1 µM) | actives 0.4% (n = 270,000); calls by dose curve; note: actives are rising curves; nearly all actives have a fitted effect of over 50% in size
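Read-out: OD600 growth recovery of NS1-expressing budding yeast. Cells grown overnight at 30C in -URA glucose medium, washed, resuspended and diluted 1:100 in 2% galactose assay medium, pH 6.0. Same strain lacking NS1 served as positive control.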
Pf growth 48h = P. falciparum growth inhibition at 48 hours (one generation) | P. falciparum luciferase growth in erythrocytes, 48 h | Potency, µM (titrated, usually from 28.7 µM), usual class: inhibitors | actives 5.9% (n = 310,000) | AID 504832
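In quantitative HTS format, infected erythrocytes bearing luciferase-reporter parasites were treated for a single generation at 37 C. Luminescence after adding detection reagent served as the growth measure.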
Each line names hits and unclear results; the compound was inactive in the other large screens. The list is not random: actives were taken first. Their share in the collection is about 11%. Unless noted, calls come from the whole dose curve; as a rule, active = well fitted inhibition curve with a large enough effect; inconclusive = small, poorly fitted or top-dose-only effect, or another doubt; inactive = no such curve, though single readings can be large or run the other way.

COC(=O)c1cccc(NC(=O)CCN2C(=O)C3CC=CCC3C2=O)c1 (configuration not stated)	none (no result: NS1 function inh)
CC1CN(Cc2ccccc2)C(=O)NC1=O (configuration not stated)	none (no result: Pf growth 96h, NS1 function inh, Pf growth 48h)
Clc1ccc(/C=C\c2nccc3c2[nH]c2ccccc23)cc1	Vaccinia mCherry inconclusive, HCV inhibitor inconclusive, Pf growth 48h 4.65µM (no result: NS1 function inh)
CCOc1ccc(NC(=O)CN2CCN(CC(=O)Nc3ccc4c(c3)OCO4)CC2)cc1	Pf growth 48h inconclusive (no result: Vaccinia mCherry)
CCN(CC)c1ccc(S(=O)(=O)N(CC)CC)cc1NC(=O)C1CCCC1	HCV inhibitor inconclusive, Pf growth 96h inconclusive, Pf growth 48h 14.7µM
COc1cc(OC)cc(C(=O)NNC(=O)CCC2CCCC2)c1	none (no result: Pf growth 96h, NS1 function inh, Pf growth 48h)
COc1ccc(C(CNC(=O)CCNC(=O)c2ccccc2OC)N2CCCC2)cc1 (configuration not stated)	Pf growth 96h 11.7µM, Pf growth 48h inconclusive (no result: NS1 function inh)
CC1=CC(C)(C)N(C(=O)CSc2nnc(-c3ccc(C)cc3)o2)c2ccc(C)cc21	HCV inhibitor inconclusive, Pf growth 96h 9.28µM (no result: Pf growth 48h)
COc1ccc(CN=C(Nc2ccccc2)SC2CC(=O)NC2=O)cc1 (configuration not stated)	Pf growth 48h inconclusive
CS(=O)(=O)N1CCCC(C(=O)NCc2cccs2)C1 (configuration not stated)	Pf growth 96h 5.9µM
O=[N+]([O-])c1cc([N+](=O)[O-])c(Oc2ccc(F)cc2F)cc1NN1CCCCC1	Vaccinia mCherry inconclusive, Pf growth 96h inconclusive
CCOC(=O)c1sc2ncc([N+](=O)[O-])cc2c1N	none (no result: Vaccinia mCherry, VACV Venus inh)
O=C(NCCNc1ccc([N+](=O)[O-])cc1C(F)(F)F)c1ccccc1	Pf growth 96h 13.1µM, Pf growth 48h inconclusive
CCCCn1c(-c2ccccc2C)nc2cc3[nH]c(=O)c(C(C)C)nc3cc21	Vaccinia mCherry inconclusive, Pf growth 96h inconclusive, VACV Venus inh inconclusive, Pf growth 48h inconclusive
CCc1nnc(NC(=O)NCN2C(=O)C3C4C=CC(C4)C3C2=O)s1 (configuration not stated)	Pf growth 96h inconclusive (no result: Vaccinia mCherry)
COc1ccc(C)cc1S(=O)(=O)Nc1ccccc1C	Pf growth 96h inconclusive, Pf growth 48h inconclusive
COc1ccc(C2=CC(=O)C=CC2=O)cc1	Pf growth 96h 10µM, Pf growth 48h 9.3µM (no result: Vaccinia mCherry, HCV inhibitor, VACV Venus inh)
CCN(CC)c1nc(Nc2ccccc2)nc(Oc2ccc(C(=O)OC)cc2)n1	HCV inhibitor inconclusive (no result: Vaccinia mCherry, VACV Venus inh)
COC(=O)C(Cc1ccccc1)NC(=O)c1cccc(S(=O)(=O)N(C)C)c1 (configuration not stated)	none
CC1=CC(C)(C)N(C(=O)CSc2nnc(C)s2)c2ccc(C)cc21	HCV inhibitor inconclusive, Pf growth 96h inconclusive
CCN1CCN(c2ccc(S(=O)(=O)N3CCCCC3)cc2NC(=O)c2cccc(C)c2)CC1	Vaccinia mCherry inconclusive, Pf growth 96h inconclusive, Pf growth 48h 11.7µM (no result: NS1 function inh)
Cc1oc(-c2ccc(Cl)cc2)nc1CS(=O)CC(=O)NCCCN1CCN(Cc2ccccc2)CC1 (configuration not stated)	HCV inhibitor 1.3µM, Pf growth 96h 9.3µM, Pf growth 48h inconclusive (no result: Vaccinia mCherry, VACV Venus inh)
COc1cccc(NC(=O)c2cc([N+](=O)[O-])ccc2NCc2cccnc2)c1	HCV inhibitor inconclusive, Pf growth 96h inconclusive, Pf growth 48h 10µM
Cc1ccc(-c2nc3ccccc3[nH]2)cc1NC(=O)c1ccc2c(c1)OCO2	HCV inhibitor 11.2µM, Pf growth 96h inconclusive, Pf growth 48h inconclusive
COc1ccc(-n2c(-c3ccccc3)nc(=S)c3c2CCCC3)cc1	Pf growth 96h inconclusive (no result: Vaccinia mCherry)
Cc1nc2c([nH]1)c(=O)n(C)c(=O)n2Cc1ccco1	Pf growth 96h 5.36µM (no result: HCV inhibitor)
Cc1ccc(C(C)NC(=O)C2CCCC2)c(C)c1 (configuration not stated)	none (no result: Vaccinia mCherry, VACV Venus inh)
N#Cc1cccc(NC(=O)CCNC(=O)c2ccccc2Cl)c1	none (no result: Vaccinia mCherry, VACV Venus inh)
